This is a sample that favours compounds with a hit; in the whole collection about 2.9% have one here.
NadD block – inhibitors of S. aureus NadD, primary screen, biochemical, colorimetric, uHTS. purified NadD enzyme, colorimetric absorbance read-out. AID 602399, 2012. inhibition, % at 20 µM. actives 0.78% (n = 360,000); in the data active = inhibition above about 26%
Cardio protect – cardioprotection against H2O2-induced cell death, primary screen, uHTS, H9c2 cells, ATPLite luminescence | H9c2 cardiomyocytes, H2O2 injury protection, 2 h | protection from H2O2 cell death, % at 20 µM | actives 0.63% (n = 360,000) | AID 588492, 2011;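 active = compounds giving at least 50% protection of heart cells from peroxide-induced death in the single-dose screen, raw or plate-pattern-corrected value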
A3A deaminase – APOBEC3A ssDNA deaminase inhibitors, primary screen, selectivity assay for APOBEC3G inhibitor project, biochemical, FAM/TAMRA oligo cleavage fluorescence | DNA dC->dU-editing enzyme APOBEC-3A (Homo sapiens), P31941 | actives 0.41% (n = 330,000) | inhibition, % at 20 µM | recombinant A3A, FAM/TAMRA ssDNA deamination fluorescence | AID 493011, 2011;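 active = at least 40% inhibition at 20 µM here, with at most 30% in a related deaminase screen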
Target sequence (P31941 whole entry, looked up): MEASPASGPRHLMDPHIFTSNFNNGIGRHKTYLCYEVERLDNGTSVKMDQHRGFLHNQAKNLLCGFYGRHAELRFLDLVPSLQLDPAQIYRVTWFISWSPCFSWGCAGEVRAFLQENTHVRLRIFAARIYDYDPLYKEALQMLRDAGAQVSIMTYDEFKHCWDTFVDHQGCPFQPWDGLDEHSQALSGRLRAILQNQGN
APOBEC3G inh – APOBEC3G DNA deaminase inhibitors, primary screen, biochemical, fluorescence, single-stranded DNA substrate, uHTS | actives 0.28% (n = 330,000) | inhibition, % at 20 µM | DNA dC->dU-editing enzyme APOBEC-3G (Homo sapiens), Q9HC16 | recombinant A3G, ssDNA deamination FAM/TAMRA fluorescence | AID 493012, 2011;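 active = inhibition of at least 40% at 20 µM, with no more than 30% in the related APOBEC3A deaminase screen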
Target sequence (Q9HC16 whole entry, looked up): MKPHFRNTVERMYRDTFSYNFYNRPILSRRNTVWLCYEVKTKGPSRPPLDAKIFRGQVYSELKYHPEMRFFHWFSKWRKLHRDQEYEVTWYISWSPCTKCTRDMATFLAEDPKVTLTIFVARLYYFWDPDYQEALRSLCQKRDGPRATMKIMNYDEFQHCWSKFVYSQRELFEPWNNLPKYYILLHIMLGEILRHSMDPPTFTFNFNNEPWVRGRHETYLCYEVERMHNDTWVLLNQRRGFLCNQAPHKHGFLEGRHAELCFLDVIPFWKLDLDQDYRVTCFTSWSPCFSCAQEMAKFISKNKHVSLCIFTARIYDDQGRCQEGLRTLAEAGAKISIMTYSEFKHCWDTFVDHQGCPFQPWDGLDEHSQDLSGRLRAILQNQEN
TAG inh – inhibitors of triacylglycerol accumulation, primary screen, cell-based, uHTS, fluorescence, H9c2; H9c2 cells, Nile Red lipid (TAG) fluorescence; cells loaded with 200 µM oleic acid; inhibition, % at 12.5 µM; actives 0.66% (n = 230,000);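 active = pattern-corrected inhibition of lipid staining of at least 50% with the nuclear-stain viability signal not falling by more than 50%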
PfGluPho inh – PfG6PD enzyme inhibitors, primary screen, biochemical, fluorescence intensity, uHTS; PfGluPho enzyme, NADPH resazurin-diaphorase fluorescence; inhibition, % at 20 µM; actives 0.78% (n = 350,000); AID 504690, 2011;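 active = inhibition reaching at least a set limit at 20 µM in the primary screen, cut at about 59% in these data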
NadD conf – inhibitors of S. aureus NadD, confirmation, biochemical, colorimetric, single concentration; inhibition, % at 20 µM; shares compounds with NadD block; purified S. aureus NadD, colorimetric enzyme assay; actives 13% (n = 2,000); in the data active = inhibition mostly above about 42%, no sharp cut-off; inactive = mostly below about 42%
Numbers stand for hits; – = inactive; · = no result given.

SMILES | NadD block | Cardio protect | A3A deaminase | APOBEC3G inh | TAG inh | PfGluPho inh | NadD conf
N#Cc1c(-c2ccco2)cc(-c2ccc(F)cc2)nc1N | 52 | – | – | – | – | – | –
O=C(N[C@@H]1C/C=C\C[C@H](CC(=O)N(CCO)Cc2ccccc2)C(=O)N[C@@H](Cc2c[nH]c3ccccc23)COC1=O)OCC1c2ccccc2-c2ccccc21 | 34 | – | – | – | – | – | –
CCCn1c(=O)c(C(=O)NNS(=O)(=O)c2ccc(Cl)cc2)c(O)c2ccccc21 | 30 | – | – | – | · | – | –
CC(C)C[C@H]1CNC(=S)N1CC1CCCN1C[C@H](Cc1ccccc1)N1C[C@H](Cc2ccc(O)cc2)N(CC2CCCCCC2)C1=S (stereo partly specified) | 32 | – | · | · | – | – | –
C=CCN(c1ccccc1Cl)S(=O)(=O)c1cc(C(=O)N2CCCC2)ccc1Cl | – | – | – | – | – | – | ·
CCOc1ccccc1CNc1nc2ccccc2n1C | – | – | – | – | · | – | ·
COc1ccc(S(=O)(=O)N=C2C=C(C)C(=O)C(C)=C2)cc1 | – | – | – | – | – | – | ·
Cc1ccccc1NC(=O)CSc1nnc(-c2ccco2)c(-c2ccco2)n1 | – | – | – | – | – | – | ·
N#C/C(=C\c1c[nH]c2ccccc12)C(=O)Nc1ncc(Cc2ccc(Cl)cc2Cl)s1 | 38 | – | – | – | · | – | –
Nc1c(S(=O)(=O)c2ccccc2)c2nc3ccccc3nc2n1/N=C/c1cccc(O)c1 | 47 | – | – | – | – | – | –
COc1c2occc2c(OC)c2c(=O)cc(C)oc12 | – | – | – | – | – | – | ·
Cc1nc(NC(=O)c2ccccc2)sc1-c1csc(Nc2ccc(Cl)cc2)n1 | · | · | – | – | · | · | ·
CC(C)Nc1nc(NC(C)C)nc(Nn2cnnc2)n1 | – | – | – | – | – | – | ·
NC(N)=NS(=O)(=O)c1ccc(NC(=S)NC(=O)c2sc3ccccc3c2Cl)cc1 | 43 | – | – | – | · | – | –
CCC(=O)Nc1ccc(C(=O)COC(=O)c2nc3nccc(C)n3n2)cc1 | 46 | – | – | – | – | – | 86
COc1ccc(C(=O)NC2CCN(CC(=O)NCc3ccccc3F)CC2)cc1 | 40 | – | – | – | · | – | –
CC1CC(C)C[N+](=C2C=C(N3CCCC3)CC(C)(C)C2)C1 (stereo unspecified) | – | – | · | · | – | – | ·
COc1cc(/C=C/c2ccc3c(Br)cc(Br)c(O)c3n2)ccc1O | 61 | – | · | · | · | – | –
C/C=C\C=C/C(=O)Nc1cccc(C2=NOC3(C2)C[C@@H](C(N)=O)N(C(=O)COc2ccc(Cl)cc2)C3)c1 (stereo partly specified) | 38.3 | – | – | – | – | – | 61.6
Cc1nc(SC(C(N)=O)c2ccccc2)c(C#N)c(C)c1C (stereo unspecified) | – | – | – | – | – | – | ·
O=C(C[C@H]1C[C@H](C(=O)N2CCCCC2)[C@@]2(CCc3ccccc3)c3[nH]c4cc(-c5ccco5)ccc4c3CCN2C1=O)NCCC1=CCCCC1 | 56 | – | – | – | – | – | –
Cc1sc(NC(=O)Cc2ccc3c(c2)OCO3)nc1-c1ccc2c(c1)CCN2C(=O)c1cccc(F)c1 | 34 | – | – | – | · | – | –
CCC(CN(C)C)Oc1cc(NCc2ccccc2)c2ncn(C(C)C)c2c1 (stereo unspecified) | – | – | – | – | – | – | ·
Cc1ccc(-c2nc3ccccc3[nH]2)cc1NC(=O)c1sc2cc(Cl)ccc2c1Cl | 29.3 | – | – | – | · | – | –
COc1ccc(/C=C/C(=O)NC(=S)Nc2ccc(S(=O)(=O)N=C(N)N)cc2)cc1OC | 30 | – | – | – | · | – | –
SMILES | NadD block | Cardio protect | A3A deaminase | APOBEC3G inh | TAG inh | PfGluPho inh | NadD conf
Cc1ccc(S(=O)(=O)Nc2cccc(-c3ccc(N4CCCCCC4)nn3)c2)cc1C | 42.5 | – | – | – | · | – | –
Cc1cc2cc(CNC(=S)NC3CCCCC3)ccc2n1C | 34 | – | – | – | – | – | –
Fc1ccc(-c2nc3ccc(Br)cn3c2Cc2ccsc2)cc1 | – | – | · | · | · | · | ·
COc1cccc(N(C(=O)c2ccco2)c2nc(-c3sc(NC(=O)c4ccco4)nc3C)cs2)c1 | 36 | – | – | – | – | – | –
N#Cc1ccccc1NC(=O)C1SC(=Nc2ccccc2)C(C(=O)Nc2ccc(Cl)cc2)=C1N (stereo unspecified) | – | – | – | – | – | – | ·
CCNc1c(NC(=O)c2ccc3c(c2)OCO3)c(=O)oc2ccccc12 | – | – | – | – | · | – | ·
CCCC(C)C(=O)Nc1nc(C)c(-c2csc(Nc3cc(Cl)ccc3C)n2)s1 (stereo unspecified) | 28 | – | – | – | – | – | –
O=C(Cn1ccc([N+](=O)[O-])n1)N1CCc2ccccc21 | – | – | – | – | – | – | ·
CCc1nnc(NS(=O)(=O)c2ccc(NC(=S)NC(=O)/C=C/c3ccc(F)cc3)cc2)s1 | 31 | – | – | – | · | – | 51
Cc1ccccc1NC(=O)NC1(C(=O)N2CCOCC2)CCCCC1 | – | – | – | – | – | – | ·
O=S(=O)(Nc1cccc(-c2ccc(N3CCCCCC3)nn2)c1)c1ccccc1Cl | 50.1 | – | – | – | · | – | –
Cc1ccccc1NC(=O)CSc1nnc2ccc(-c3cccnc3)nn12 | – | – | – | – | – | – | ·
CCCCc1nc2ccccc2c(=O)n1NC(=O)c1c(O)c2c(n(CC(C)C)c1=O)CCCC2 | 33.0 | – | · | · | · | – | –
Cc1cc(C)n2nc(C(=O)Nc3c(C)nn(Cc4ccc(F)cc4)c3C)cc2n1 | – | – | – | – | – | – | ·
COc1ccc(C2C3C=CCC(c4cccc(-c5ccc(C)cc5)c4)C3C(=O)N2Cc2ccccc2)cc1Cl (stereo unspecified) | 36 | – | – | – | · | – | –
Cc1cc(-n2c(SCC(=O)Nc3ccc(Br)cc3)nc3n[nH]c(C)c3c2=N)ccc1Cl | 32 | – | – | – | · | – | –
N#Cc1c(N2CCN(c3ccc(F)cc3)CC2)nc(N)c2c(N)nc3c(c12)CC(=O)N3C1CC1 | 44 | – | · | · | – | – | –
COC(=O)c1ccc(N(CC(=O)NC2CCCC2)C(=O)c2ccc(C)s2)cc1 | – | – | – | – | · | – | ·

Bioassay records (PubChem)
